Results taken from PubChem BioAssay AID2314 (National Center for Advancing Translational Sciences (NCATS), 2010).
Out of some 300,000 compounds screened, about 37,000 (12%) were called active. The sample holds actives, similar compounds and a random draw of the others, so the mix is not that of the screen. No stated cut-off is given here; in the data, active means max response mostly above about 13% (no sharp cut-off); inactive means mostly below about 14%.

Assay: Cycloheximide Counterscreen for Small Molecule Inhibitors of Shiga Toxin; further: read at 38.3 µM for the half of the compounds with a filed dose; 0% is about no effect
Settings: cell reporter, cycloheximide protein synthesis inhibition counterscreen; active compounds read high

Compound	max response
CN(CC(=O)Nc1ccc(Cl)cc1)C(=O)CNC(=O)c1ccc2ccccc2c1	24.6% (active)
COc1ccc(CC(NC(C)=O)C(=O)NC2CCN(C(=O)C3CC3)CC2)cc1OC (centres undefined)	-7.16% (inactive)
Cc1ccc2nc(-c3ccncc3)cc(C(=O)Nc3ccc4c(c3)OCCO4)c2c1	7.28% (inactive)
COC(=O)CN1C(=O)[C@H]2[C@@H](C3CC3)N3C(=O)CN(Cc4ccc(-c5ccccc5)cc4)C(=O)[C@@]3(Cc3ccccc3)[C@H]2C1=O	-3.99% (inactive)
CCOC(=O)c1c(NC(=O)CSc2nccc(=O)[nH]2)sc(C)c1C	-2.23% (inactive)
CC(C)=CCCC1(C)C=Cc2c(ccc3c2[nH]c2cc(O)c(C)cc23)O1 (centres undefined)	14% (active)
NC(=O)c1ccc(Nc2ccc3c(c2)CCC3)c([N+](=O)[O-])c1	-2.88% (inactive)
Cc1cccc2nc(CSc3nc4[nH]ncc4c(=O)n3-c3cccc(Cl)c3)cc(=O)n12	1.41% (inactive)
COc1ccc(OCCCCN2CCC(C)CC2)cc1	-5.4% (inactive)
COc1ccccc1S(=O)(=O)c1c(C)cc(C)[nH]c1=O	-6.18% (inactive)
Cn1cc(CNC(=O)c2ccc(OC3CCN(Cc4ccccn4)CC3)cc2)cn1	9.98% (inactive)
COc1ccccc1N1CCN(S(=O)(=O)c2ccc3c(c2)NC(=O)CS3)CC1	5.75% (inactive)
CC(=O)Nc1ccc(S(=O)(=O)N2CCC(C(=O)N[C@@H](Cc3ccccc3)C(=O)O)CC2)cc1	10.8% (inactive)
CCOC(=O)CSc1nnc(NC(=O)C2CC(=O)N(c3ccc(F)cc3)C2)s1 (centres undefined)	4.08% (inactive)
Cc1nn(C)cc1CNC(=O)Nc1ccc(Cl)cc1	21.8% (active)
O=C(O)c1ccc(NC(=O)c2cn(-c3ccccc3)nc2-c2ccc(Cl)cc2)cc1	10.4% (inactive)
CCCCN1Cc2c(nc3cc(-c4ccccc4)[nH]n3c2=O)C1=O	7.79% (inactive)
CCCCCC(=O)NC(=S)NNC(=O)c1ccc([N+](=O)[O-])cc1	0.94% (inactive)
Cc1ccc(S(=O)(=O)N[C@@H](Cc2ccccc2)C(=O)N2CCC(C(=O)N[C@H](C(=O)O)C(C)O)CC2)cc1 (some centres undefined)	-0.605% (inactive)
CC(=O)Cc1nsc(NC(=O)c2ccc(COc3ccc(C)cc3)o2)n1	4.45% (inactive)
C=CCNc1nc(C)nc(OC)n1	-3.36% (inactive)
Oc1ccc(/C=N/Nc2ccc(C(F)(F)F)cn2)cc1O	57.2% (active)
CC(=O)CCC(=O)c1ccc2ccccc2c1	48.4% (active)
O=C(O)C1CCCCC1C(=O)N1CCN(S(=O)(=O)c2ccc(F)cc2)CC1 (centres undefined)	-2.39% (inactive)

Compound	max response
COC(=O)c1ccc(S(=O)(=O)N2CCc3ccccc3C2)cc1	-0.876% (inactive)
CCNC(=S)N(CCN(CC)CC)Cc1cc2cc3c(cc2[nH]c1=O)OCCO3	-0.726% (inactive)
COc1cc(CC(=O)N/N=C/c2ccccc2)c([N+](=O)[O-])cc1OC	16.2% (inactive)
COC(=O)c1ccc(COC(=O)c2cnccn2)cc1	-1.89% (inactive)
COCCN1C(=O)C(=O)/C(=C(/O)c2ccc(S(=O)(=O)N3CCCCC3)cc2)C1c1ccc(OC)c(OC)c1 (centres undefined)	-1.21% (inactive)
COc1ccc(NS(=O)(=O)c2cc(NC(=O)C3CCCCC3)ccc2N2CCOCC2)cc1	-4.24% (inactive)
COc1ccc(C(C(=O)NC(C)(C)C)N(Cc2ccc(F)cc2)C(=O)CCC(=O)Nc2cc(C)on2)cc1 (centres undefined)	-0.261% (inactive)
C/C(=N/Nc1nc(-c2ccccc2)c(CC(=O)O)s1)c1ccccc1	35% (active)
CCOC(=O)c1ccc(COC(=O)c2cc(=O)[nH]c3ccccc23)o1	-2.02% (inactive)
Cc1cc(C)c2nc(N3CCC(C(=O)NCCN4CCOCC4)CC3)sc2c1	-2.32% (inactive)
COCn1c(C(O)c2ccccc2)cc2ccccc21 (centres undefined)	5.67% (inactive)
c1ccc2c(-c3nn4nnnc4c4ccccc34)cccc2c1	8.28% (inactive)
Cc1nn(CC(=O)NCC2CCCO2)c(=O)c2cc3ccccc3n12 (centres undefined)	3.06% (inactive)
Cn1c(Cc2cccs2)nnc1SCC(=O)Nc1ccccc1	-0.893% (inactive)
Cc1ccc2cc(C)c(N3CCC(C)CC3)nc2c1	23.2% (active)
COc1ccc(C(=O)NC2(C(F)(F)F)NC(=O)N(CCCc3ccccc3)C2=O)c(OC)c1OC (centres undefined)	10.5% (inactive)
COC(=O)c1cc(NC2c3ccccc3C(=O)N2c2ccc(Cl)cn2)cc(C(=O)OC)c1 (centres undefined)	13.7% (active)
Cc1cccc(COc2ccccc2/C=N/Nc2ccc([N+](=O)[O-])cc2)c1	-0.989% (inactive)
COc1ccc(N2C(=O)NC(NS(=O)(=O)c3ccc(Cl)cc3)(C(F)(F)F)C2=O)cc1 (centres undefined)	-5.1% (inactive)
COC(=O)c1ccccc1NC(=O)c1ccc(C#N)cc1	14.4% (inactive)
CCOc1ccc(Nc2nc(Cl)nc(N3CCN(c4ccc(OC)cc4)CC3)n2)cc1	1.38% (inactive)
Cc1ccc(-n2ncc3c2CC(C)(C)CC3NC(=O)CCc2cnn(C)c2)cc1 (centres undefined)	-4.22% (inactive)
O=C1c2cccc3c([N+](=O)[O-])ccc(c23)C(=O)N1CC1CCCO1 (centres undefined)	20% (inactive)
C/C(=N\Nc1ncc(Cl)cc1Cl)c1ccc(S(=O)(=O)NCc2ccco2)cc1	113% (active)

Compound	max response
CCCn1c(=N)n(CC(=O)c2ccc(Cl)c(Cl)c2)c2ccccc21	-0.499% (inactive)
OCCNc1nc2ccccc2[nH]1	-3.17% (inactive)
Cc1cccc(NC(=O)COc2ccccc2C)n1	47.9% (active)
COCCCNC(=S)NCCNc1nc2cc(C)c(C)cc2cc1C#N	26% (inactive)
O=C(O)c1ccc(NC(=O)C2CCCCC2)cc1	-1.35% (inactive)
CN1CCN(/N=C2/C(=O)Nc3ccc([N+](=O)[O-])cc32)CC1	9.26% (inactive)
Cn1c(Nc2ccccc2)cc(=O)n(C)c1=O	-4.74% (inactive)
CN1CCN(/N=C/c2ccc(C#N)cc2)CC1	24.2% (active)
O=C(NC(=O)c1ccccc1N1CCCCC1)Nc1ccc(Br)cc1	-3.48% (inactive)
CCN(CC)c1ccc(NC(=O)c2ccc(Cl)nc2)cc1	16.7% (active)
CC(=O)C(C)n1cnc2scc(-c3ccc(C)cc3)c2c1=O (centres undefined)	1.16% (inactive)
CCCCC(=O)NCc1ccc(F)cc1	-4.14% (inactive)
Cc1ccsc1-c1cc(C(=O)O)c2c(ccc3ccccc32)n1	16.2% (inactive)
N#Cc1ccc(C(=O)Nc2cccc3cccnc23)c(F)c1	-0.854% (inactive)
Cc1cccc(-c2nnc(SCC(=O)O)n2Cc2ccccc2)c1	-1.57% (inactive)
COc1ccc(NC(=O)CCn2ccnc2)c(OC)c1	-2.17% (inactive)
COc1cccc(NC(=O)c2nn(C34CC5CC(CC(C5)C3)C4)cc2[N+](=O)[O-])c1	13.1% (inactive)
O=C(CCc1nnc(CCCCc2ccccc2)o1)NC(c1cccnc1)C(F)(F)F (centres undefined)	-3.39% (inactive)
C=CCN1C(=O)C(O)(CC(=O)c2ccccn2)c2ccccc21 (centres undefined)	-4.4% (inactive)
O=C(Nc1ccc(S(=O)(=O)N2CCCC2)cc1Cl)C1=COCCO1	-1.75% (inactive)
CS(=O)(=O)c1ccc(-c2nnn(CC(=O)Nc3ccc4c(c3)OCCO4)n2)cc1	15.4% (active)
CC1CN(C(=S)Nc2cccc(F)c2)CC(C)O1 (centres undefined)	-2.61% (inactive)
S=C(Nc1ccc(Br)cc1Cl)N1CCC2(CC1)OCCO2	20.3% (active)
CCc1cccc(NC(=S)N(CCN(C)C)C2CCN(C(C)C)CC2)c1	-3.94% (inactive)

Compound	max response
O=C(NC(=S)Nc1ccc2oc(=O)ccc2c1)c1ccc(-c2cccc(Cl)c2Cl)o1	6.87% (inactive)
CCOC(=O)CC1COCCN1C(=O)c1cc(COc2ccc(F)c(F)c2)on1 (centres undefined)	38.7% (active)
CCCCN(C)CCCNC(=O)c1cc(-c2cccs2)nc2ccccc12	-4.95% (inactive)
S=C(NCCc1ccccc1)Nc1ccccc1	52.7% (active)
CNC(=O)CSc1nnc(CCc2ccccc2)n1-c1ccccc1	1.1% (inactive)
COc1ccccc1N1CCN(S(=O)(=O)c2ccc(Cl)cc2)CC1	-4.44% (inactive)
Cc1ccccc1CN1C(=O)c2ccccc2Sc2ccc(C(=O)NCCCN3CCOCC3)cc21	-3.67% (inactive)
CCOc1cc(CNn2c(C)nnc2SCC(=O)NC(C)(C)C)ccc1OCC(=O)NC(C)(C)C	-1.88% (inactive)
CC(C)(C)c1ccc(C(=O)NNC(=O)Cc2ccccc2)cc1	37.7% (active)
CC(C(=O)NCCc1ccc(S(N)(=O)=O)cc1)N1C(=O)CC(C)(C)Sc2ccccc21 (centres undefined)	-1.15% (inactive)
Cc1[nH]c2ccccc2c1/C=N/NC(=O)CNC(=O)c1ccc2c(c1)OCO2	-0.0106% (inactive)
CCn1nnnc1SCC(=O)c1ccc(C)cc1C	56.3% (active)
CCOC(=O)c1ccccc1N1C(=O)C2Sc3[nH]c(=O)sc3C(/C=C/c3ccccc3)C2C1=O (centres undefined)	-1.12% (inactive)
Cc1ncn2cc(-c3ccc(Cl)cc3Cl)[nH]c(=O)c12	8.02% (inactive)
COc1ccc(CSc2nnnn2-c2ccc(C(=O)O)cc2)cc1	-3% (inactive)
CCOC(=O)N1CCN(C(=O)C(=O)Nc2sc3c(c2C#N)CC(C)(C)OC3)CC1	-4.16% (inactive)
O=C(NCC1CCN(Cc2ccccc2Cl)CC1)Nc1cccc(Cl)c1	9.67% (inactive)
Cc1ccc(SCCC(=O)NCc2ccccn2)cc1	-2.86% (inactive)
CCN(CC)CCNC(=O)CCCCCn1c(=O)[nH]c2cc(C(=O)OC)ccc2c1=O	-5.11% (inactive)
Cc1nn(-c2ccccc2)c(C)c1C(=O)OCC(=O)NC(=O)NC1CCCCC1	2.3% (inactive)
NS(=O)(=O)c1ccc(CCNS(=O)(=O)c2cccc3cccnc23)cc1	-5.53% (inactive)
COc1cccc(/C=C(/CC(=O)Nc2ccc(N3CCOCC3)cc2)c2nc3ccccc3s2)c1	50.5% (active)
